Bioassay records deposited in PubChem by National Center for Advancing Translational Sciences (NCATS).
IL-1B inflam inh: blocks inflammasome-driven IL-1 beta release | THP-1 LPS/ATP IL-1B secretion, AlphaLISA, 16 h; hits give low values | activity change, % at 57.5 µM | 360,000 compounds, 4.7% hits | AID 743279; in the data active = activity change below about -50%; inconclusive = mostly about -30% to -49%
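THP-1 cells pretreated 1 hr with compounds (up to 57.5 uM final), then stimulated with LPS (250 ng/mL final) plus ATP (1.25 mM final); secreted IL-1B measured by AlphaLISA after 16 hr, decreased signal indicating inhibition.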
DT40 TDP1 no CPT: qHTS for Inhibitors of human tyrosyl-DNA phosphodiesterase 1 (TDP1): qHTS in cells in absence of CPT. DT40 Tdp1-/- hTDP1 cells, no CPT, ATP luminescence, 48 h. Potency, µM (doses to about 46.2 µM), without a hit: top-dose activity change, negative = growth inhibition, most hits filed as inhibitors. 420,000 compounds, 15% hits. AID 686978, 2013; also: potency is read from the fitted curve at half-maximal effect; nearly all actives have a fitted effect of over 55% in size
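No-CPT arm: Tdp1-/-;hTDP1 DT40 cells (400/well) plus compounds, incubated ≥48 hr at 37 °C. Readout CellTiter-Glo luminescence.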
HT1080-NT tox: kills 2HG-producing HT-1080-NT fibrosarcoma cells; HT-1080-NT fibrosarcoma viability, CellTiter-Glo ATP luminescence, 48 h; Potency, µM (highest dose often 46.1 µM), for the others: at the top dose activity, negative = less viability, hits mostly cytotoxic; 360,000 compounds, 1.6% hits;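 also: NT is the 2HG producing partner of a matched IDH1 knockdown line; potency is read from the fitted curve at half-maximal effect; 0% = DMSO-treated cells and -100% = media-only wells without cells; nearly all actives have a fitted effect of over 55% in size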
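HT-1080-NT; 750 cells/well; 5% FBS RPMI; 48 h compound, 37 degrees C; CellTiter-Glo luminescence; curve fitting and curve-class assignment.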
DT40 TDP1 CPT: DT40-hTDP1 cell growth loss with CPT. chicken DT40 Tdp1-/-;hTDP1 cells + 20 nM CPT, ATP luminescence, 48 h. Potency, µM (series often up to 46.2 µM), for the others: at the highest dose activity change, negative = growth inhibition, actives largely listed as inhibitors. 420,000 compounds, 12% hits. AID 686979; also: potency is read from the fitted curve at half-maximal effect; nearly all actives have a fitted effect of over 55% in size
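Cell growth measured by CellTiter-Glo luminescence after a minimum 48 h, 37 C compound exposure with 20 nM CPT in Tdp1-knockout DT40 cells stably expressing hTDP1, seeded 400/well; qHTS titration format.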
HT1080 IDH1KD tx: toxicity to HT-1080 IDH1 knockdown cells (counter line) | HT-1080 IDH1 knockdown viability, ATP luminescence, 48 h | Potency, µM (top dose mostly 46.1 µM), for the others: top-dose activity, negative = toxicity, hits mostly cytotoxic | 360,000 compounds, 2% hits | AID 686971;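 also: potency is read from the fitted curve at half-maximal effect; 0% = DMSO wells and -100% = cell-free medium wells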
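Assay cells: HT-1080 with IDH1 knockdown, 750 per well, RPMI/5% FBS. Exposure: 48 h at 37 °C following 2 h pre-incubation. Read: CellTiter-Glo luminescence; fitted concentration-response, curve class assigned.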
* hit, by the source's call; ? = inconclusive; . = no result given; [ ] = dose if it differs, or a comment. A selection: hits, their analogues and other compounds. The true share with any hit is near 19%. Unless noted, calls follow the shape of the dose curve; as a rule, active = well fitted curve in the direction sought with a large enough effect; inconclusive = small, poorly fitted or top-dose-only effect, or another doubt; inactive = no such curve, though single readings can be large; an effect the other way counts as inactive or inconclusive. Unless noted, % is scaled to controls: 0 for no effect and ±100 for the full control effect.

SMILES | IL-1B inflam inh | DT40 TDP1 no CPT | HT1080-NT tox | DT40 TDP1 CPT | HT1080 IDH1KD tx
Cc1ccc(-n2cc(C(=O)O)c(=O)cc2C)c(C)c1 | 29.5 | -7.5% | 5.8% | 4.9% | 7.3%
NC(=O)Nc1cc(Cl)ccc1Cl | 14.0 | -0.1% | 12.8% | 2.3% | 7.8%
Cc1cc(C)c([N+](=O)[O-])cc1-c1ccc(/C=N/c2c(-c3ccco3)nc3ccccn23)o1 | -15.2 | 14.6µM* | -24.2% | 14.6µM* | -26.2%
CCc1ccc(N(C(=O)c2ccco2)C(C(=O)NC2CCCC2)c2ccncc2)cc1 (configuration not stated) | -2.8 | ? | -18.3% | -27.1% | -2.3%
CN(C)C(=O)CCc1ccc2c3c([nH]c2c1)[C@]1(C)[C@@H](C(=O)N2CCCCC2)C[C@H](CC(=O)NCC24CC5CC(CC(C5)C2)C4)C(=O)N1CC3 | ? | 13µM* | -17.1% | 9.2µM* | -19.4%
COCCN(Cc1ccc(C)cc1)C(=O)[C@H]1O[C@@H](n2ccc(N)nc2=O)[C@H](O)[C@@H]1O | 29.1 | 4.0% | 7.4% | -13.3% | 18.3%
N#C/C(=C\c1ccc(-c2ccc(S(=O)(=O)N3CCOCC3)cc2)o1)C(=O)NC1CC1 | -1.7 | 20.6µM* | -10.5% | 11.6µM* | -2.3%
COc1cc(C[C@H]2C(=O)OC[C@@H]2Cc2ccc(OC)c(OC)c2)ccc1O | . | 1.68µM* | . | 2.37µM* | .
Cc1cccc(NC(=O)CSc2nc3sc(C)cc3c(=O)n2C)c1 | -2.1 | 23.1µM* | -9.3% | ? | -5.3%
O=C(/C=C/c1ccc(Cl)cc1)NC(=S)Nc1ccc(N2CCOCC2)c(Cl)c1 | 8.5 | 11.6µM* | ? | 11.6µM* | ?
COc1ccc(C2=NN(C(=O)COc3ncnc4ccccc34)C(c3ccco3)C2)cc1 (configuration not stated) | ? | 25.9µM* | -16.8% | -69.6% | ?
CCCCCCN(C(=O)CCl)c1ccccc1 | -66.5* | 10.3µM* | 3.66µM* | 16.4µM* | ?
Cc1ccc(C(c2nnnn2C2CCCCC2)N2CCN3CCCC3C2)cc1 (configuration not stated) | -15.2 | -25.2% | 10.1% | ? | -6.4%
Cc1c2cnn(CC(=O)NCCN3CCOCC3)c(=O)c2c(C)n1Cc1ccc(F)cc1 | 17.0 | -0.7% | 6.9% | 23.7% | 3.1%
CCOc1ccccc1C1CC(=O)NC(C)=C1C(=O)OCc1ccc(C)cc1 (configuration not stated) | . | 16.4µM* | . | ? | .
Cc1ccc(C2=NN(C(=O)CCCC(=O)O)C(c3ccco3)C2)cc1 (configuration not stated) | 33.6 | 1.8% | 9.4% | 15.2% | 6.4%
COc1ccc(C[C@H]2COC(=O)[C@@H]2Cc2ccc(OC3OC(CO)C(O)C(O)C3O)c(OC)c2)cc1OC (some centres not stated) | 37.6 | 20.6µM* | -9.0% | ? | -0.4%
CC(=O)c1ccc(OCCCC(=O)OCC(=O)N2CCN(S(=O)(=O)c3ccc(C)cc3C)CC2)cc1 | -0.3 | -1.1% | 11.8% | 0.6% | 17.6%
CC1=C(C(=O)Nc2cccc(C(=O)N3CCN(c4cccc(C(F)(F)F)c4)CC3)c2)SCCO1 | -60.7* | 25.9µM* | ? | 14.6µM* | ?
CCOCCCNC(=O)CC1Oc2ccc(C)cc2NC1=O (configuration not stated) | 3.9 | -18.2% | 2.3% | -6.9% | 3.3%
Cc1nnc(SCCn2c(N3CCC(Cc4ccccc4)CC3)nc3c2c(=O)[nH]c(=O)n3C)s1 | 27.0 | 16.4µM* | 8.6% | ? | 10.8%
CCOC(=O)C1CCN(C(=O)C(C)Oc2ccc(C(=O)c3ccccc3)cc2)CC1 (configuration not stated) | 0.0 | ? | -0.9%[9.24 µM] | ? | -10.0%
CC(C)Nc1nc(N)c(C(=O)C23CC4CC(CC(C4)C2)C3)s1 | 23.7 | ? | -0.7% | 20.6µM* | -4.5%
O=C(NCCc1ccccn1)c1cnn(-c2ncc3c(n2)-c2ccccc2CC3)c1C1CC1 | . | ? | . | -12.6%[9.04 µM] | .
C#Cc1ccc(CN2CCN(Cc3ccsc3)C(CCO)C2)cc1 (configuration not stated) | 8.3 | ? | -10.6% | -18.3% | -1.9%
SMILES | IL-1B inflam inh | DT40 TDP1 no CPT | HT1080-NT tox | DT40 TDP1 CPT | HT1080 IDH1KD tx
Brc1ccc(NC(c2ccccc2)c2ccncc2)cc1 (configuration not stated) | -2.8 | ? | -28.1% | -18.5% | -25.1%
CCn1c(=O)n(CC)c2cc(N3CCCCC3)c(NC(=O)Nc3ccccc3C(F)(F)F)cc21 | . | 10.3µM* | . | 11.6µM* | .
Cc1ccc(CNC(=S)NC2CCC(C(C)(C)C)CC2)cc1 (configuration not stated) | 24.9 | 23.1µM* | 7.3% | ? | -12.0%
COc1cc(=O)n2c(c1C(=O)N(C)Cc1nccs1)CCN(Cc1cccc(F)c1F)CC2 | . | -10.2% | . | 7.2% | .
O=C(CSc1nc2ccccc2o1)Nc1nc(-c2ccccc2)c(-c2ccccc2)s1 | -0.2 | 11.6µM* | 3.9% | 18.4µM* | -1.8%
COc1ccc(COC[B-](F)(F)F)cc1 | -52.9* | -16.9% | -3.7% | 2.8% | 0.6%
Cc1nc2ccn(Cc3cccnc3)c(=O)c2cc1C(=O)NCc1ccccc1 | . | -12.6% | . | 3.7% | .
COc1ccccc1C1=NOC(Cn2c(NCCOCCO)nc3c2c(=O)n(C)c(=O)n3C)C1 (configuration not stated) | 21.7 | ? | 0.0% | ? | 4.3%
COc1ccc(COc2cc(-c3cccc(OC)c3)nc3ccc(NC(=O)c4ccc(N(C)C)cc4)cc23)cc1 | 65.7 | 3.66µM* | ? | 3.66µM* | 6.51µM*
CCN1CCN(Cc2ccc(NC(=O)c3cc(NC(=O)C4=NN(c5ccccc5)C(=O)C4)cc(OC)c3)cc2C(F)(F)F)CC1 | -3.0 | ? | -2.8% | ? | -1.8%
COc1cccc(CNC(=O)[C@@H]2CCCN2C(=O)[C@H]2CCCCN2C(=O)c2cccc3ccccc23)c1 | -7.9 | ? | -21.8% | ? | -24.5%
CCC(C(=O)NCC1CCCO1)N(Cc1ccccc1)C(=O)CNS(=O)(=O)c1ccccc1 (configuration not stated) | 9.9 | -13.7% | 23.5% | 2.5% | 19.2%
CCN(CC)CCCNC(=O)c1cn(CC)c2cc(N3CCN(C(=O)c4ccco4)CC3)c(F)cc2c1=O | -5.3 | 0.4% | 4.4% | -17.9% | 9.1%
CCCCCCCCNS(=O)(=O)CCNCCc1ccccc1 | ? | ? | -2.8% | -28.9% | -6.2%
CN(C)c1ccc(NC(=O)Cc2ccccc2)c2ccccc12 | -25.8 | ? | 12.5% | -16.9% | 1.9%
O=C(Nc1cccc(C(F)(F)F)c1)C1Cc2c(-c3ccc(Cl)cc3)ccnc2O1 (configuration not stated) | -3.6 | ? | ? | ? | ?
CCCCNc1c(-c2cccc(-c3ccc(OC)cc3)c2)nc2ccc(C)cn12 | -99.6* | 18.4µM* | ? | 23.1µM* | ?
Cc1ccccc1CNc1ncnc2c1ncn2[C@@H]1O[C@H](CO)[C@@H](O)[C@H]1O | . | 11.9µM* | . | ? | .
COc1cc(/C=C/c2nc(C#N)c(N3CCCCC3)o2)cc(OC)c1OC | . | 7.31µM* | . | 8.2µM* | .
O=C(Nc1nc2n(n1)C(c1ccc(Cl)cc1)C=C(c1ccccc1)N2)c1ccco1 (configuration not stated) | . | 20.6µM* | . | 20.6µM* | .
